This is a sample that favours compounds with a hit; in the whole collection about 19% have one here.
CHX counter: counter-screen hit for Shiga toxin inhibitors, cycloheximide. max response, %. cell reporter, cycloheximide protein synthesis inhibition counterscreen. AID 2314. hit rate 12% among 300,000; in the data active = max response mostly above about 13%, no sharp cut-off; inactive = mostly below about 14%; also: read at 38.3 µM for the half of the compounds with a filed dose; 0% is about no effect
Pf growth 96h: inhibits malaria parasite growth, 96 h; P. falciparum luciferase reporter growth, 96 h; Potency, µM (doses to about 28.7 µM), inactives show at the highest dose activity change, negative = inhibition, hits mostly inhibitors; hit rate 6.9% among 320,000; also: potency is read from the fitted curve at half-maximal effect; % is scaled to controls: 0 for no effect and ±100 for the full control effect
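Compounds incubated with erythrocytes infected by luciferase-expressing P. falciparum (2% hematocrit, 0.05% parasitemia final) for 96 hours, 37 C in 5% CO2. Growth inhibition scored as decreased luciferase luminescence.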
Shiga toxin inh: Shiga toxin inhibition. Vero cells, Shiga toxin protein synthesis inhibition reporter. inhibition, % at 38.7 µM. hit rate 9.2% among 290,000. AID 2315; in the data active = inhibition mostly above about 28%, no sharp cut-off; inactive = mostly below about 43%; also: 0% is about no effect
Pf growth 48h: P. falciparum growth inhibition at 48 hours (one generation) | P. falciparum luciferase growth in erythrocytes, 48 h | hit rate 5.9% among 310,000 | Potency, µM (top dose mostly 28.7 µM), without a hit: top-dose activity change, negative = inhibition, usual class: inhibitors; also: potency is read from the fitted curve at half-maximal effect; % is scaled to controls: 0 for no effect and ±100 for the full control effect
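Cell-based growth assay: transgenic P. falciparum expressing firefly luciferase, cultured in red cells within RPMI 1640 containing 0.5% w/v Albumax, 24 mM bicarbonate and gentamycin. A drop in luciferase activity indicates inhibition.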
SARS PLP yeast: blocks SARS-CoV papain-like protease in a yeast assay | S. cerevisiae expressing SARS-CoV PLpro, growth rescue | Potency, µM (doses to about 32.9 µM), without a hit: top-dose activity, positive = growth rescue, usual class: activators | hit rate 0.19% among 330,000 | AID 485353; calls by dose curve; also: potency is read from the fitted curve at half-maximal effect; 0% is about no effect; nearly all actives have a fitted effect of over 55% in size
AMA1-RON2 inh: AMA1-RON2 (P. falciparum) interaction inhibition | AID 720542 | AlphaScreen AMA1-biotinylated RON2 peptide binding | hit rate 0.2% among 360,000 | Potency, µM (highest dose often 58.2 µM), inactives show top-dose activity change, negative = inhibition, actives largely listed as inhibitors;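 also: potency is read from the fitted curve at half-maximal effect; 0% = vehicle wells and -100% = peptide control; nearly all actives have a fitted effect of over 45% in size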
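AMA1 (3D7) with his tag at 25 nM final met compounds first, then biotinylated RON2 peptide at 25 nM; detection used donor plus acceptor beads, 10 µg/mL apiece, read by AlphaScreen after 30 min at room temperature.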
* hit, by the source's call; ? = inconclusive; · = not tested or not shown. Unless noted, calls follow the shape of the dose curve; as a rule, active = well fitted curve in the direction sought with a large enough effect; inconclusive = small, poorly fitted or top-dose-only effect, or another doubt; inactive = no such curve, though single readings can be large; an effect the other way counts as inactive or inconclusive.

SMILES	CHX counter	Pf growth 96h	Shiga toxin inh	Pf growth 48h	SARS PLP yeast	AMA1-RON2 inh
Cn1cc(CN2CCc3ccccc3C2)c2ccccc21	-1	-4%	-17	?	-3%	-5%
COc1ccc(-n2c(COc3cccc(C)c3)nnc2SCC(=O)NCc2ccco2)cc1	30*	-18%	35*	?	-15%	-10%
O=C(NCCc1ccccc1)C1CCN(S(=O)(=O)c2cccc3nonc23)CC1	-2	39%	-12	·	-3%	3%
Fc1ccc(-c2nc3c4ccccc4ccn3c2Cc2cccc(Cl)c2)cc1	·	·	·	·	·	-16%
CCCC(=O)Nc1ccc(C(=O)n2nnc3ccccc32)cc1	-2	-26%	21	21%	-1%	-11%
COc1ccc2cc(C(=O)C3CCCN(C(=O)CCc4ccccn4)C3)ccc2c1 (stereo not drawn)	24*	9%	31*	?	-1%	-19%
COc1ccc(/C=C/c2nc3cc(-c4ccccc4)ccc3o2)cc1O	97*	?	100*	?	-33%	2%
CN(C)CC[C@@](O)(c1ccccc1)c1ccccc1Cl	·	11µM*	·	?	·	·
COCCCn1c(=NC(C)=O)c(C#N)cc2c(=O)n3cccc(C)c3nc21	-1	?	19	3%	0%	0%
CS(=O)(=O)c1ccc2nc(NC(=O)c3cc4ccccc4o3)sc2c1	-1	-33%	-6	·	-4%	-6%
Cc1cc(C)c(S(=O)(=O)Nc2cccc(/C=C/C(=O)O)c2)c(C)c1	0	4%	2	4%	1%	3%
O=C(N1CCN=C1SCc1cccnc1)C12CC3CC(CC(C3)C1)C2	-1	-29%	26	15µM*	4%	12%
CCCSc1nsc(NC(=O)C(c2ccccc2)c2ccccc2)n1	10	?	-6	·	4%	-4%
Cc1cc2[nH]c(=O)cc(-c3ccccc3)n2n1	17*	-10%	47	17%	9%	47%
O=C1CCCC(O)=C1N=Nc1ccc(Cl)c(Cl)c1	23*	19%	15	16%	0%	-18%
CCCCC(=O)Nc1ccc(C(=O)c2ccccc2)cc1	35*	32%	49*	26%	-2%	21%
O=C(NC(C(=O)N/N=C/c1cccnc1)c1n[nH]c(=O)c2ccccc12)c1ccccc1 (stereo not drawn)	9	?	28	23%	1%	3%
C(=N\Nc1nc2ccccc2[nH]1)/c1ccncc1	33*	0%	69*	?	0%	3%
COc1cc(/C=c2\sc3n(c2=O)C(c2ccccc2)C(c2ccccc2)=NN=3)ccc1O (stereo not drawn)	-4	4.1µM*	-22	4.7µM*	18%	-13%
CN1CCN(c2ccc(S(=O)(=O)N3CCOCC3)cc2NC(=O)COc2ccc(F)cc2Cl)CC1	-3	13µM*	-12	?	-4%	-10%
Cc1cc(C)nc(NC(=O)/C=C/c2ccc(Cl)cc2Cl)c1	41*	68%	81*	49%	1%	-5%
COc1ccc(-c2csc(NC(=O)C3CCCCN3S(=O)(=O)c3ccccc3)n2)cc1 (stereo not drawn)	-2	7.4µM*	-22	?	0%	-12%
Cc1ccc(C)c(NC(=O)CCC(=O)N2CCOc3ccccc32)c1	0	2%	1	0%	-2%	-15%
Nc1nc2ccc(N3CCOCC3)cc2s1	34*	-30%	32*	32%	-1%	10%
Cc1cccnc1NC(=O)c1ccc(Cl)c(S(=O)(=O)N2CCCCC2)c1	·	?	·	-24%	-3%	16%
Cc1cc(N)c2cc(NC(=O)/C=C/c3ccccc3Cl)ccc2n1	1	0.59µM*	13	0.47µM*	0%	?
COc1ccc(/C=C2\CCc3ccccc3C2=O)cc1Cn1nc(C)cc1C	21*	2%	44	·	-24%	-17%
OC(c1ccccc1)c1ncc(-c2cccc(OCc3ccccc3)c2)[nH]1 (stereo not drawn)	·	·	·	·	·	-2%

Screens as filed in PubChem BioAssay.
